# Assay outcomes (PubChem)
# SMN2 splice enh – qHTS Assay for Enhancers of SMN2 Splice Variant Expression | AID 1458, 2008 | Potency, µM (top dose mostly 46.1 µM), for the others: top-dose activity change, positive = activation, actives largely listed as activators | 210,000 tested, 2.8% active | HEK293 SMN2-luciferase splicing reporter, luminescence, 30-36 h; further: % of control where 0% means no effect; nearly all actives have a fitted effect of over 55% in size
#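 HEK293 cells carry an SMN2 minigene-luciferase reporter in which exon 7 inclusion puts luciferase in frame. Cells were seeded at 2000 cells/well, attached for 10-12 hours, then exposed to compounds for 30-36 hours at 37C before ONE-Glo luminescence.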
# ELG1 genotox – qHTS screen for small molecules that induce genotoxicity in human embryonic kidney (HEK293T) cells expressing luciferase-tagged ELG1; HEK293T ELG1-luciferase reporter, luminescence, 16 h; Potency, µM (highest dose often 46 µM), for the others: at the highest dose activity change, positive = activation, hits mostly activators; 330,000 tested, 1.3% active; AID 504466, 2011; further: % of control where 0% means no effect; nearly all actives have a fitted effect of over 60% in size
#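 Cells (2,000/well) expressing the ELG1-luciferase fusion are dosed by pin tool and kept 16 hr at 37 °C, 5% CO2. Signal comes from ONE-Glo luciferase reagent after 30 min at room temperature.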
# NPC1 prom act – qHTS Assay for NPC1 Promoter Activators | Potency, µM (top dose mostly 9.22 µM), for the others: top-dose activation, usual class: activators | Huh7 NPC1 promoter luciferase reporter, 24 h | 320,000 tested, 2.4% active; further: % of control where 0% means no effect; nearly all actives have a fitted effect of over 60% in size
#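 Readout is luciferase luminescence, reflecting NPC1 promoter activation in stably transfected Huh7 cells after 24 h compound exposure at 37 °C in reduced-serum medium with 10% FBS.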
# KinaseGlo FLuc – Counterscreen for Luciferase (Kinase-Glo TM) Inhibition | Kinase-Glo luciferase, ATP luminescence, 8 min | Potency, µM (titrated, usually from 38.3 µM), for the others: at the highest dose activity change, negative = inhibition, hits mostly inhibitors | 200,000 tested, 0.28% active | AID 1379, 2008 | Luciferin 4-monooxygenase (Photuris pensylvanica), Q27757; further: on the % scale 0 is the no-effect control and ±100 the full control effect; nearly all actives have a fitted effect of over 60% in size
#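 Compounds were added to a substrate mix at pH 7.2 (50 mM imidazole, 10 uM ATP, within the enzyme's linear range), followed by Kinase-Glo detection reagent; luminescence was measured after 8 minutes at ambient temperature.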
# Rab9 prom act – qHTS Assay for Rab9 Promoter Activators. 320,000 tested, 2.8% active. Huh7 Rab9 promoter-luciferase reporter, luminescence, 24 h. Potency, µM (top dose mostly 9.22 µM), without a hit: top-dose activation, negative = inhibition, hits mostly activators; further: % of control where 0% means no effect; nearly all actives have a fitted effect of over 60% in size
#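 Cells were plated at 1500 per well in reduced-serum medium with 10% FBS and left 2 h. Compound in DMSO was then added for 24 h at 37 °C. Reporter signal was read by luminescence after 10 min with luciferase detection reagent.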
# FLuc counter – qHTS profiling assay for firefly luciferase inhibitor/activator using purifed enzyme and Km concentrations of substrates (counterscreen for miR-21 project); purified FLuc, Km substrates, luminescence inhibition; 360,000 tested, 6.9% active; Potency, µM (titrated, usually from 57.5 µM), inactives show top-dose activity change, negative = inhibition, actives largely listed as inhibitors; Luciferin 4-monooxygenase (Photinus pyralis), P08659;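 further: plate controls were vehicle for no effect and reference inhibitor for full effect; nearly all actives have a fitted effect of over 55% in size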
# Target sequence (P08659 whole entry, looked up): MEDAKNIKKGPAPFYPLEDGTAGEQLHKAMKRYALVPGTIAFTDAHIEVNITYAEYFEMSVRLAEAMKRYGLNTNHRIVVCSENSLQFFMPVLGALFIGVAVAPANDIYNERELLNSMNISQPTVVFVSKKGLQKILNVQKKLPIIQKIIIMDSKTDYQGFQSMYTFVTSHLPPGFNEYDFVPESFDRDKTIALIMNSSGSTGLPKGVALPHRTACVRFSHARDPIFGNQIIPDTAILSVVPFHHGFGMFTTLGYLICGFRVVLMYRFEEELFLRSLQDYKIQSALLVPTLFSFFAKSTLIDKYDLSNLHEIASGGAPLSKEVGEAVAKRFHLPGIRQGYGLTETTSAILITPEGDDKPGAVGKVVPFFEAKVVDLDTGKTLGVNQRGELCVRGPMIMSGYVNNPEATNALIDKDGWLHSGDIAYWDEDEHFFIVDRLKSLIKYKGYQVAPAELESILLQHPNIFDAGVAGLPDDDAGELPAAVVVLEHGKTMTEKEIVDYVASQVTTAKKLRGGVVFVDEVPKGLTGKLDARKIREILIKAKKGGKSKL
#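 Purified P. pyralis luciferase (10nM final) with 10uM D-luciferin and 10uM ATP (Km levels) in 50mM Tris acetate pH 7.5, 10mM Mg acetate, 0.01% Tween-20, 0.05% BSA; qHTS 6-point titration, ~60 µM downward; luminescence read.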
# Starred values were filed as active, the others as inactive; ? = inconclusive; / = not tested or not shown. The list is not random: actives were taken first. Their share in the collection is about 7.5%. The call rests on the fitted dose curve; in most records, active means well fitted curve in the direction sought with a large enough effect; inconclusive means small, poorly fitted or top-dose-only effect, or another doubt; inactive means no such curve, though single readings can be large; an effect the other way counts as inactive or inconclusive. Potency means the concentration at half of the fitted maximal effect.
SMILES,SMN2 splice enh,ELG1 genotox,NPC1 prom act,KinaseGlo FLuc,Rab9 prom act,FLuc counter
CC1(C)C=C(c2ccc(C(=O)O)s2)CC(C)(C)N1,0%,1%,1%,0%,-2%,-1%
COCc1cc(SC2CCCCC2)nc(C)n1,0%,8%,-5%,1%,1%,?
CCOc1ccc(NC(=S)NC(=O)c2c(Br)cnn2C)c([N+](=O)[O-])c1,3%,2%,8%,-1%,17%,6µM*
COc1ccc(C(=O)N/N=C(\C)CC(=O)Nc2ccc3ccccc3c2)c(OC)c1,/,-2%,6%,/,3%,-12%
Cc1ccc(SCc2cc(=O)n3ccsc3n2)c(C)c1,13µM*,?,?,1%,3.2µM*,15µM*
O=C(CSc1nnc2ccccn12)Nc1cccc(-c2nc3ccccc3s2)c1,14µM*,?,3.5µM*,0%,?,-19%
N/C(Cc1ccc(Cl)cc1Cl)=N\OC(=O)Cc1ccccc1,8%,0%,-1%,5%,-3%,15µM*
COc1ccc(NC(=O)c2ccccn2)cc1,1.6µM*,?,0.5µM*,13µM*,?,2.7µM*
CCc1ccc(NC(=O)c2cnn(-c3ccccc3)c2-n2cccc2)cc1,?,/,/,/,/,-10%
CC(C)Sc1nc(N)c2c3c(sc2n1)CN(C)CC3,11µM*,?,?,1%,?,24µM*
Cc1cc(C)nc(Sc2ncnc3c2oc2ccccc23)n1,-11%,-9%,-3%,-2%,13%,?
S=C(Nc1ccc2c(c1)OCO2)N1CCN(Cc2ccco2)CC1,/,15%,?,-1%,?,1.3µM*
C=C(C)Cc1c(C)c(C#N)c2[nH]c3ccccc3n2c1=O,/,-7%,-3%,/,3%,-5%
CCN(CC)C(=O)C1CCCN(c2ncnc3c2cnn3-c2cccc(C)c2)C1 (stereo not drawn),-18%,?,-3%,-4%,-7%,?
Clc1ccc(Cn2nnc(-c3ccc(N4CCOCC4)cc3)n2)cc1,/,7%,8%,/,0%,?
COc1cc(C)ccc1OCc1cc(C(=O)N(Cc2nccn2C)C(C)C)no1,/,?,2.5µM*,/,2.2µM*,11µM*
COc1ccc(/C=C(\C#N)C(=O)Nc2cccnc2)cc1,2%,1%,-3%,0%,1%,?
CC(C)(C)c1ccc(C(=O)NCC(=O)OCC(=O)Nc2nc(-c3ccc(F)cc3)cs2)cc1,17%,8%,16%,0%,18%,13µM*
N/C(=N\OC(=O)CCCc1ccccc1)c1ccccc1,/,?,9%,/,17%,4.8µM*
CC(=O)Nc1ccc(S(=O)(=O)Nc2ccc(-c3cn4c(C)csc4n3)cc2)cc1,/,/,/,/,/,17µM*
Cc1cc(C(=O)COc2ccc(F)cc2Br)c(C)n1C1CC1,/,0%,17%,/,?,11µM*
CCN(CC)S(=O)(=O)c1ccc2c(c1)N(CC(=O)Nc1c(C)cccc1C)C(=O)C1CCCN21 (stereo not drawn),1%,/,/,/,/,1%
CCc1c(C#N)c(SCc2c(C)noc2C)nc2c1C(=O)CC(C)(C)C2,-1%,0%,0%,1%,2%,1%
Cc1cc2c(sc3ccccc32)c(C)n1,/,2%,-3%,/,-2%,-20%
CC(=O)c1cccc(NC(=O)c2cccc(S(=O)(=O)N(C)C)c2)c1,15%,3%,3%,3%,-8%,-26%
Cc1cc(C)n2c(SCC(=O)NC3CCCCC3)nnc2n1,/,2%,-7%,1%,-12%,-1%
Cc1cc(NC(=O)C2CCCCC2C(=O)O)ccc1NC(=O)c1ccccc1 (stereo not drawn),/,3%,-3%,/,3%,0%
Cc1ccc(/C=C2\SC(=O)N(CCC(=O)N3CCN(C)CC3)C2=O)cc1,/,?,?,/,24%,13µM*
